In PubChem BioAssay AID1159577 (Broad Institute, 2015) one finds outcome data, which are given here for 44 molecules.

The whole screen tested about 1,300 compounds, of which about 240 (18%) were called active. Roughly 8% stayed inconclusive and do not appear here. The rule behind the calls is not given here. A selection follows. Measured potencies and affinities stand elsewhere.

The assay in a line: HepG2 cell cytotoxicity, dose response, cytotoxicity control, cherry-picked samples (AID 1159577). The following applies: HepG2 cytotoxicity counterscreen, plate reader; series mostly up to 19.5 µM. A general note: A counterscreen serves to expose hits that act by an unwanted route or on another target.
In the case of `C[C@H](CO)N1C[C@H](C)[C@H](CN(C)Cc2ccc(Oc3ccccc3)cc2)Oc2c(NC(=O)c3nc4ccccc4s3)cccc2C1=O`, the call was inactive.
The value for `C[C@H](CO)N1C[C@H](C)[C@H](CN(C)S(=O)(=O)c2cccs2)Oc2ccc(NC(=O)Cc3cn(C)c4ccccc34)cc2C1=O` was “inactive”; that for `COc1ccc(C#Cc2ccc3c(c2)O[C@H](CN(C)S(=O)(=O)c2ccccc2F)[C@@H](C)CN([C@H](C)CO)S3(=O)=O)cc1` was “inactive”; that for `CC(C)(C)[S@@](=O)N1Cc2cc(C(=O)NCCN3CCCC3)nc(-c3cccc(-c4ccc(C#N)cc4)c3)c2[C@H]1CCO` was “inactive”.
Then `COCC(=O)Nc1ccc2c(c1)C(=O)N(C)C[C@H](OC)[C@H](C)CN(Cc1cc(F)ccc1F)[C@@H](C)CO2`, with “inactive”; and `COc1ccccc1CNC(=O)C[C@H]1C[C@H]2c3cc(NC(=O)Cc4ccncc4)ccc3O[C@H]2[C@H](CO)O1`, with “inactive”; and `C[C@H]1CN([C@@H](C)CO)C(=O)c2c(c3ccccc3n2C)-c2ccccc2CO[C@@H]1CN(C)Cc1ccc(-c2ccccc2)cc1`, with “inactive”.
Then `C[C@H]1CN([C@@H](C)CO)C(=O)c2c(c3ccccc3n2C)-c2ccccc2CO[C@@H]1CN(C)C(=O)Nc1cccc(C(F)(F)F)c1`, with “inactive”.
In the case of `C[C@H](CO)N1C[C@H](C)[C@H](CN(C)S(=O)(=O)c2ccc(C(F)(F)F)cc2)OCc2ccccc2-c2c(n(C)c3ccccc23)C1=O`, the outcome was inactive.
Then `C[C@H](CO)N1C[C@H](C)[C@@H](CN(C)Cc2ccc(-c3ccccc3)cc2)OCc2ccccc2-c2c(n(C)c3ccccc23)C1=O`, with “inactive”.
Then `C[C@@H]1CN([C@@H](C)CO)C(=O)c2c(c3ccccc3n2C)-c2ccccc2CO[C@H]1CN(C)C(=O)Nc1ccccc1C(F)(F)F`, with “inactive”; and `C[C@H]1CN([C@@H](C)CO)C(=O)c2c(c3ccccc3n2C)-c2ccccc2CO[C@@H]1CN(C)C(=O)Cc1ccccc1`, with “inactive”.
Turning to `COc1ccc(S(=O)(=O)N2CCC3(CC2)CN(Cc2ccncc2)[C@@H](CO)c2[nH]c4cc(OC)ccc4c23)cc1`, the call was inactive.
As for `COc1ccccc1NC(=O)Nc1ccc2c(c1)OC[C@@H](C)N(Cc1ccccc1Cl)C[C@@H](C)[C@H](OC)CN(C)C2=O`, the outcome was inactive.
Turning to `CCCN(C)C[C@@H]1Oc2cc(C#Cc3cccnc3)ccc2S(=O)(=O)N([C@@H](C)CO)C[C@H]1C`, the molecule was called inactive.
Regarding `COc1ccc2c3c([nH]c2c1)[C@H](CO)N(Cc1cc(F)ccc1F)CC31CCN(C(=O)C2CCC2)CC1`, the call was inactive.
`C[C@H](CO)N1C[C@H](C)[C@H](CN(C)C(=O)NC2CCCCC2)OCc2ccccc2-c2c(n(C)c3ccccc23)C1=O`: the molecule was called inactive.
Then `CO[C@H]1CN(C)C(=O)c2cc(NC(=O)c3ccccc3F)ccc2OC[C@H](C)N(C(=O)c2ccccc2F)C[C@H]1C`, with “inactive”.
For `CCC(=O)N1CC2(C1)CN(Cc1cccc(Cl)c1)[C@H](CO)c1c2c2ccc(OC)cc2n1C`, the molecule was classed as inactive.
With `N#C[C@@H]1[C@H](c2ccccc2-c2ccccc2F)[C@H](CO)N1C(=O)C1CCOCC1`, the result was inactive.
Consider `N#C[C@@H]1[C@@H](c2ccccc2C2=CCCC2)[C@@H](CO)N1C(=O)NC1CCCC1`, for which the outcome was inactive.
In the case of `CN(C)C(=O)c1cccc(-c2cccc(-c3nc(C(=O)NC4CCCCC4)cc4c3[C@@H](CCO)N([S@](=O)C(C)(C)C)C4)c2)c1`, the molecule was called inactive.
`COc1cccc(-c2cccc(-c3nc(C(=O)NCc4ccc(Oc5ccccc5)cc4)cc4c3[C@@H](CCO)N(S(=O)C(C)(C)C)C4)c2)c1` (some centres undefined): the molecule was classed as inactive.
On to `CC(C)(C)S(=O)N1Cc2cc(C(=O)NCc3ccc(Oc4ccccc4)cc3)nc(-c3cccc(-c4cccc(F)c4)c3)c2[C@@H]1CCO` (some centres undefined), for which the molecule was called inactive.
With `COc1cccc(CNC(=O)c2cc3c(c(-c4cccc(-c5ccncc5)c4)n2)[C@H](CCO)N([S@@](=O)C(C)(C)C)C3)c1`, the result was inactive.
For `C[C@H]1CN([C@@H](C)CO)C(=O)c2c(c3ccccc3n2C)-c2ccccc2CO[C@H]1CN(C)S(=O)(=O)c1ccc(C(F)(F)F)cc1`, the outcome was inactive.
Take `COCC(=O)N1[C@H](C#N)[C@@H](c2ccccc2-c2ccccc2)[C@H]1CO`: the call was inactive.
`COc1ccc2c3c(n(C)c2c1)[C@@H](CO)N(C(=O)c1ccc(F)cc1)CC31CN(C(=O)Nc2ccc(F)cc2)C1`: the call was inactive.
As to `COc1ccc(C#Cc2ccc3c(c2)O[C@@H](CN(C)C(=O)Nc2cccc(OC)c2)[C@@H](C)CN([C@H](C)CO)S3(=O)=O)cc1`, the molecule was called inactive.
`O=C(c1ccccn1)N1CC2(C1)[C@@H](c1ccccc1)[C@H](CO)N2Cc1ccc(Cl)cc1`: the outcome was inactive.
Turning to `COc1ccc(C#Cc2ccc([C@H]3[C@H]4CN(C(=O)c5ccc(F)cc5)CC(=O)N4[C@H]3CO)cc2)cc1`, the molecule was classed as inactive.
Then `C[C@H](CO)N1C[C@H](C)[C@@H](CN(C)C(=O)Nc2ccc(F)cc2)OCc2ccccc2-c2c(n(C)c3ccccc23)C1=O`, with “inactive”; and `CCC(=O)N1CC2(CCN(C(=O)Nc3ccccc3F)CC2)c2c([nH]c3cc(OC)ccc23)[C@H]1CO`, with “inactive”; and `CCC(=O)N1CC2(C1)CN(C(=O)Nc1ccccc1F)[C@H](CO)c1[nH]c3cc(OC)ccc3c12`, with “inactive”.
The value for `COc1ccc2c3c([nH]c2c1)[C@@H](CO)N(C(=O)Cc1ccccc1)CC31CCN(C(=O)Cc2ccccc2)CC1` was “inactive”.
Regarding `COc1ccc2c3c([nH]c2c1)[C@@H](CO)N(C(=O)c1cccc(F)c1)CC31CCN(C(=O)c2ccccc2)CC1`, the molecule was classed as inactive.
In the case of `COc1cccc(-c2ccc3c(c2)[C@@H]2[C@@H](CCN2C(=O)C2CCCC2)[C@H](CO)N3)c1`, the result was inactive.
On to `CN(C)c1ccc2c(c1)[C@@H]1C[C@@H](CC(=O)N3CCc4ccccc4C3)O[C@@H](CO)[C@@H]1O2`, for which the outcome was inactive.
On to `O=C(c1ccc(F)cc1)N1CC(=O)N2[C@H](CO)[C@H](c3ccc(C#Cc4ccc(F)cc4)cc3)[C@H]2C1`, for which the result was inactive.
In the case of `CCC(=O)N1CCC2(CC1)CN(Cc1cc(F)ccc1F)[C@@H](CO)c1[nH]c3cc(OC)ccc3c12`, the molecule was classed as inactive.
Regarding `COc1cccc(C#Cc2ccc([C@H]3[C@@H](C#N)N(C(=O)C4CCCC4)[C@@H]3CO)cc2)c1`, the result was inactive.
Turning to `COc1cccc(C#Cc2ccc([C@@H]3[C@@H](C#N)N(C(=O)C4CCCCC4)[C@H]3CO)cc2)c1`, the molecule was classed as inactive.
For the molecule `COc1ccccc1C#Cc1ccc([C@@H]2[C@H](C#N)N(C(=O)C3CCCC3)[C@H]2CO)cc1`, the molecule was called inactive.
With `COc1ccccc1C#Cc1ccc([C@H]2[C@@H](C#N)N(C(=O)C3CCCCC3)[C@H]2CO)cc1`, the result was inactive.
